Source: PubChem BioAssay (NCI)
The panel holds about 83,000 compounds, 20% with a hit somewhere; the sample as a whole holds those more often.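 Assay: single dose, 48 h. Readout: percent growth (0 = no net growth; negative = cell death). Active: <10.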 Active and inactive are the calls of the source.

Test system: UACC-257 melanoma
Assay: NCI-60 one-dose screen, 48 h (100 = growth as untreated, 0 = no growth, -100 = all killed)
Details: 10 µM unless noted

Row | SMILES | growth
1 | c1csc(C2=NN3C(C2)c2ccccc2OC3c2ccncc2)c1 (stereo not drawn) | 96.5% (inactive)
2 | CC1=CC(C)(C)Nc2ccc(Cc3ccc4c(c3)C(C)=CC(C)(C)N4)cc21 | 93.7% (inactive)
3 | CCCCn1c(-c2ccc(C(=O)O/N=C(\N)c3ccc4ccccc4c3)cc2)nc(-c2ccccc2)c1-c1ccccc1 | 98.3% (inactive)
4 | O=C(Nc1ccc(Cl)cc1)c1cc2cc(F)ccc2cc1O | -23.8% (active)
5 | Cn1cc(-c2nonc2-c2cn(C)c3ccc(F)cc23)c2cc(F)ccc21 | 71.7% (inactive)
6 | CCN(CC)S(=O)(=O)c1ccc(OC)c(NC(=O)c2[nH]c(C)c3c2CCCCC3=O)c1 | 39.6% (inactive)
7 | COc1cccc(-c2nc3sccn3c2-c2ccnc(NCCCNS(=O)(=O)c3cccc(F)c3)c2)c1 | 20.6% (inactive)
8 | COc1cc(/C=C/c2cc(/C=C/c3ccc(O)c(OC)c3)n(-c3c(C)cccc3C)c(=O)n2)ccc1O | -6.5% (active)
9 | COc1cccc(-c2nc(SCC(=O)Nc3ccc(C(=O)/C=C/c4ccc(OC)c(OC)c4)cc3)[nH]c(=O)c2C#N)c1 | 97.4% (inactive)
10 | Cc1cc(C)c2nc3nc(C)cc(C)c3c(N)c2c1 | 40.2% (inactive)
11 | FC(F)(F)c1ccc(-c2cn3nc(-c4c[nH]c5ccc(Br)cc45)sc3n2)cc1 | 107% (inactive)
12 | CC(=O)O[C@H]1[C@@H]2OC(=O)C(CSc3ccccc3)[C@@H]2C[C@H]2O[C@]2(C)CC/C=C(\C)CCC[C@@H]1C (stereo partly drawn) | 15.8% (inactive)
13 | Cc1cc(C)nc(SC2=C(Nc3ccc(O)cc3)C(=O)N(Cc3ccccc3)C2=O)n1 | 88.1% [40 µM] (inactive)
